Mtb FBA inh: Mtb fructose-bisphosphate aldolase inhibition; P9WQA3; purified M. tuberculosis FBA, fluorescence read-out; inhibition, % at 1 µM; 2.3% of 360,000 active; AID 588726;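 note: 0% = vehicle and 100% = reference inhibitor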
Target sequence (P9WQA3 whole entry, looked up): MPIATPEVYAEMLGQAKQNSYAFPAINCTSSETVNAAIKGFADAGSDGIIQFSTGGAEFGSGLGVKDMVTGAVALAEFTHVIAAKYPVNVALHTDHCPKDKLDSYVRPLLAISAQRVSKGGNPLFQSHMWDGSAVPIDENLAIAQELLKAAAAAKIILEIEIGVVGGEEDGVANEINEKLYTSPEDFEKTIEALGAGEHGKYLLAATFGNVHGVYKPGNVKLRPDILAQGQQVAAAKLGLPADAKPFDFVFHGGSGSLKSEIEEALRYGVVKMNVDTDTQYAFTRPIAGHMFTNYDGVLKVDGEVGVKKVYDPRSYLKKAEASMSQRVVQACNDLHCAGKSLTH
DUSP3 inh: blocks human VHR1 dual specificity phosphatase | P51452 | recombinant VHR phosphatase, pNPP absorbance | inhibition, % at 13.3 µM | 0.52% of 290,000 active; in the data active = inhibition above about 50%
Target sequence (P51452 whole entry, looked up): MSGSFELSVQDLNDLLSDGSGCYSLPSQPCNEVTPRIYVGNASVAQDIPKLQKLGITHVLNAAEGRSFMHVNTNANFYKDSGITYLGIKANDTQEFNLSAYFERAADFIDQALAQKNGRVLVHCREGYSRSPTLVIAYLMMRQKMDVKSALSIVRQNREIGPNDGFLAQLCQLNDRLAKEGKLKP
Mtb hypoxia inh: reduces hypoxia-regulated biosensor signal in M. tuberculosis; AID 1159583; fluorescence inhibition, % (test concentration not listed); M. tuberculosis hypoxia-regulated fluorescent reporter, fluorescence; 0.1% of 300,000 active; in the data active = fluorescence inhibition mostly above about 23%, no sharp cut-off; inactive = mostly below about 17%
Mtb betalactam: beta-lactam sensitization of Mtb H37Rv. M. tuberculosis H37Rv growth with meropenem, percent inhibition. inhibition, % at 25 µM. 0.27% of 330,000 active. AID 434955; call rule not given here;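 note: growth measured after seven days incubation then overnight dye step; 0% = bacteria only wells and 100% = bacteria with antibiotic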
GDH-TPI counter-1: counter-screen for M. tuberculosis FBA inhibitors: GDH-TPI coupled enzymes; GDH-TPI coupled enzyme counterscreen, NADH absorbance; inhibition, % at 4.8 µM; 1.2% of 360,000 active; AID 588335; in the data active = inhibition above about 30%;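 note: 0% = DMSO wells and 100% = wells lacking the enzyme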
Mtb FBA confirm: Mtb FBA inhibition, confirmed | shares compounds with Mtb FBA inh | purified M. tuberculosis FBA, fluorescence read-out | inhibition, % at 1 µM | 78% of 5,600 active;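 note: 0% = vehicle wells and 100% = reference inhibitor wells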
GDH-TPI counter-2: inhibits GDH-TPI coupling enzymes, flagging Mtb FBA hits; AID 652141; 81% of 5,600 active; GDH-TPI coupled enzyme counterscreen, fluorescence; inhibition, % at 1 µM; shares compounds with Mtb FBA inh; in the data active = inhibition above about 10%
GDH-TPI DR: counter-screen for M. tuberculosis FBA inhibitors: GDH-TPI dose response; IC50, µM; 79% of 170 active; GDH-TPI coupled enzyme assay, fluorescence, artifact counterscreen; AID 652145; shares compounds with Mtb FBA inh; call rule not given here
Starred values were filed as active, the others as inactive; ? = inconclusive; . = no result shown; + = active, no number. Shown are actives, neighbours in structure and some others; about 3.6% of the full set was active somewhere. Cut-off read from the data, not from the text of the source, unless noted: active = inhibition above about 27%; inactive = the rest.

SMILES | Mtb FBA inh | DUSP3 inh | Mtb hypoxia inh | Mtb betalactam | GDH-TPI counter-1 | Mtb FBA confirm | GDH-TPI counter-2 | others
COc1ccc(-c2cc3ccc(OCC(C)=O)cc3oc2=O)cc1OC | 1 | 14 | -4 | 5 | 17 | . | .
Cn1c(=O)c2cc(NC(=O)Cc3ccccc3F)ccc2n1C/C=C/c1ccccc1 | 62* | . | . | . | 9 | + | +
Cc1ccc(-c2ccc(CO)o2)cc1N | 30* | 21 | -4 | -4 | 6 | 187* | 121*
Cc1ccc(C(=O)NN=C2CCCc3ccccc32)c(C)c1 | . | . | 6 | . | . | . | .
c1ccc(-n2nnc3cnccc32)cc1 | 4 | 2 | 8 | -5 | 2 | . | .
CCCCn1c(NC(=O)c2ccco2)c(C(=O)OCC)c2nc3ccccc3nc21 | 80* | -1 | -7 | 17 | 25 | 2 | 1
C=C(C)CNC(=S)N/N=C(\C)c1ccc(Cl)s1 | -1 | -1 | . | 98 | 30 | . | .
COc1ccc(C2=NN3C(C2)c2ccccc2OC3c2cccs2)cc1 (stereo unspecified) | 60* | 18 | 7 | -1 | 4 | 28* | 23*
O=C(CCCOc1ccc(Cl)cc1Cl)NN=Cc1cccc([N+](=O)[O-])c1 | . | . | 1 | . | . | . | .
CN(C)CCCNc1cc(-c2ccccc2)nc2cc(-c3cccc(F)c3)nn12 | 78* | -4 | . | 100 | -1 | 78* | 61*
c1ccc2c(c1)NC(c1ccncc1)n1c-2nc2ccccc21 (stereo unspecified) | 56* | 16 | . | -9 | 11 | 0 | -5
CCC1(O)C(=O)OCc2c1cc1n(c2=O)Cc2cc3cc(O)ccc3nc2-1 (stereo unspecified) | 29* | . | . | . | 27 | 133* | 120*
COC(=O)CNC(=O)c1cc(OC)cc(OC)c1 | 2 | -3 | -1 | 5 | -1 | . | .
COc1ccc(S(=O)(=O)Nc2cccc3c2OC(CN(C)S(=O)(=O)c2cn(C)cn2)C(C)CN(C(C)CO)C3=O)cc1 (stereo unspecified) | . | . | 7 | . | . | . | .
Cc1ccsc1C=NNC(=O)CNC(=O)c1ccco1 | . | . | 16 | . | . | . | .
O=C1c2ccccc2NC(c2c(Cl)cccc2Cl)N1Cc1ccccc1 (stereo unspecified) | 26 | 10 | . | 4 | 2 | . | .
COc1ccc(C=NNC(=O)c2nnn(-c3nonc3N)c2-c2cccc(OC)c2)cc1 | . | . | 3 | . | . | . | .
COC(=O)c1c(S(N)(=O)=O)c2ccccc2n1C | 33* | 12 | -1 | 1 | -3 | + | +
CC1=C(C(=O)Nc2ccccn2)C(c2cn(C)nc2C)C2=C(CCCC2=O)N1 (stereo unspecified) | 37* | 3 | 2 | 2 | 14 | + | 171*
COc1ccc(C(=O)N/N=C/c2ccc(N(C)c3ccccc3)cc2)cc1 | 41* | . | . | -6 | 26 | 109* | 99*
O=C(O)COc1ccccc1C=NNC(=O)CSc1nc2ccccc2c(=O)n1-c1ccccc1 | . | . | 3 | . | . | . | .
CCSc1nc(-c2ccc(OC)cc2)ccc1C#N | 42* | 10 | 2 | 80 | 13 | 84* | 80*
C[C@@]12C(=O)N(Cc3ccccc3)CC(=O)N1C1c3cc(Cl)ccc3OCC1C2c1ccccc1 (stereo partly specified) | . | . | 15 | . | . | . | .
CCn1nc2cc(C(=O)NCC34CC5CC(CC(C5)C3)C4)ccc2c1OC | 28* | -12 | 6 | 1 | 11 | 14 | -5 | GDH-TPI DR=4*
C=CCn1c(SCC(=O)Nc2nncs2)nnc1-c1ccco1 | 75* | 22 | 3 | 1 | -1 | + | +
SMILES | Mtb FBA inh | DUSP3 inh | Mtb hypoxia inh | Mtb betalactam | GDH-TPI counter-1 | Mtb FBA confirm | GDH-TPI counter-2 | others
O=C(NNC(=O)c1cc(Cl)ccc1O)c1ccc(NS(=O)(=O)c2cccs2)cc1 | 29* | . | -1 | 6 | 13 | + | +
COc1ccc(C=NNC(=O)c2ccncc2)cc1CSc1nc2ccccc2s1 | . | . | 23 | . | . | . | .
Cc1ccc(C=NNC(=O)c2cccc(S(=O)(=O)Nc3ccccc3Cl)c2)s1 | . | . | 12 | . | . | . | .
Cc1cccc(Cn2c(-c3ccc[nH]c3=O)nc3ccccc32)c1 | 101* | -3 | 0 | -5 | 12 | + | +
CC(=O)Nc1cccc(NC(=O)c2c(-c3ccccc3Cl)noc2C)c1 | -3 | 22 | 10 | 4 | -2 | . | .
CCOC(=O)COc1ccccc1C1Nc2ccccc2C(=O)N1c1cccc(Cl)c1 (stereo unspecified) | 36* | 44 | -11 | 10 | 6 | + | +
Cc1nn(-c2ccccc2)c(C)c1C=NNC(=O)CSc1nnc(SCc2ccccc2Cl)s1 | . | . | 12 | . | . | . | .
CCNC(=S)N1CCc2cc(OC)c(OC)cc2C1COc1ccccc1OC (stereo unspecified) | 38* | 2 | 5 | -6 | -5 | + | +
c1cc(-c2ccsc2)n2ccnc2c1 | 56* | . | . | . | 5 | 172* | 137*
O=C1CC(C(=O)Nc2ccccc2)S/C(=N\N=C\c2ccco2)N1 (stereo unspecified) | -4 | -4 | . | -8 | 29 | . | .
CN(C)c1nc(-c2ccc([N+](=O)[O-])cc2)cs1 | 34* | 18 | . | -4 | 12 | 194* | 142*
O=C(c1cccn2c(=O)c3cc(Cl)ccc3nc12)N1CCOCC1 | 45* | -5 | 9 | ? | 18 | -3 | -4
CS(=O)(=O)NN1C(=O)c2ccccc2NC1c1ccccc1 (stereo unspecified) | 34* | -15 | -9 | -1 | 4 | 13 | -4 | GDH-TPI DR=5.4*
CC(C)(C)OC(=O)CC1CC=CCC(CC(=O)N(CCO)Cc2ccccc2)C(=O)NC(C(C)(C)C)COC1=O (stereo unspecified) | . | . | 10 | . | . | . | .
CC(C)NC(=O)COc1ccc2c(c1)C(=O)CC(C)(C)O2 | 71* | 32 | 15 | 5 | 9 | + | 186*
CC(C)(C)c1cc(C(=O)NN=Cc2ccc([N+](=O)[O-])s2)n[nH]1 | . | . | 9 | . | . | . | .
COc1ccc(C(C)=NNC(=O)c2ccc(-c3ccccc3)cc2)c(F)c1 | . | . | 0 | . | . | . | .
Nc1c(C(O)(C(F)(F)F)C(F)(F)F)ccc2ccccc12 | 28* | 21 | 0 | . | 4 | 24 | 11*
COc1c2ccc(C(=O)NCCCCc3ccccc3)cc2nn1C | 26 | -24 | 8 | -9 | 3 | . | .
Cc1ccc(/C=N/NC(=S)NCCc2ccccc2)s1 | 0 | -10 | . | 2 | 7 | . | .
CC(=NNC(=O)c1cccc(S(=O)(=O)N2CCOCC2)c1)c1ccco1 | . | . | 4 | . | . | . | .
Cc1c(Cc2ccccc2)c(=O)oc2cc(OC(C)C(=O)NCC3CCC(C(=O)O)CC3)c(Cl)cc12 (stereo unspecified) | 34* | -18 | . | 4 | 28 | + | 190*

Screens: PubChem, several laboratories
